# MARV entry inh: blocks Marburg virus binding to or entry into cells; Marburg virus pseudotyped entry inhibition, cell reporter; Potency, µM (top dose mostly 37.8 µM), for inactives: at the highest dose activity change, negative = inhibition, most hits filed as inhibitors; actives 1.8% (n = 300,000); AID 540276; calls by dose curve; tested in HEK293 cells
# LASV entry inh: Lassa virus entry inhibition; Lassa virus pseudotype entry inhibition, cell reporter; Potency, µM (doses to about 37.9 µM), inactives show at the highest dose activity change, negative = inhibition, usual class: inhibitors; actives 1.2% (n = 300,000); AID 540256; calls by dose curve; tested in HEK293 cells; also: nearly all actives have a fitted effect of over 50% in size
# Vaccinia mCherry: inhibitors of vaccinia virus infection (mCherry reporter signal) | Vaccinia virus mCherry reporter infection, fluorescence | Potency, µM (series often up to 36.5 µM), for the others: top-dose activity change, negative = inhibition, usual class: inhibitors | actives 0.63% (n = 310,000) | AID 720579; calls by dose curve; tested in A549 cells; also: nearly all actives have a fitted effect of over 35% in size
# HCV inhibitor: HCV inhibition. AID 651820. actives 3.4% (n = 340,000). Potency, µM (titrated, usually from 41.8 µM), without a hit: at the highest dose activity change, negative = inhibition, usual class: inhibitors. Huh7.5.1 HCVcc-Cre infection, luciferase reporter, 44 h; active = well fitted inhibition curve with a large enough effect; inconclusive = small, poorly fitted or top-dose-only effect, or another doubt; inactive = no such curve, though single readings can be large or run the other way
#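 HCVcc-Cre virus at an moi near 0.5 was added right after compound to cells cultured 4 h from seeding (1,000 cells/well). Luciferase activity was determined 44 h later, 15 min after substrate addition at RT.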
# FMDV antiviral: blocks foot and mouth disease virus. actives 1.2% (n = 410,000). Potency, µM (top dose mostly 57.9 µM), without a hit: top-dose activity change, negative = inhibition, usual class: inhibitors. AID 1159524. FMDV antiviral cell-based qHTS; calls by dose curve; tested in HEK293T cells; also: read-out not given here; nearly all actives have a fitted effect of over 45% in size
# Vaccinia Venus: inhibitors of vaccinia virus (Venus reporter); Vaccinia virus Venus reporter expression, fluorescence; Potency, µM (doses to about 36.5 µM), without a hit: at the highest dose activity change, negative = inhibition, usual class: inhibitors; actives 0.46% (n = 330,000); calls by dose curve; tested in A549 cells; also: nearly all actives have a fitted effect of over 30% in size
# * marks the source's active call; other numbers are inactive results; i = inactive; ? = inconclusive; nt = no result given; ! = not active in a repeat; [ ] = remark or other dose. This is a sample that favours compounds with a hit; in the whole collection about 5.3% have one here. % is scaled to controls: 0 for no effect and ±100 for the full control effect; potency is read from the fitted curve at half-maximal effect.
SMILES,MARV entry inh,LASV entry inh,Vaccinia mCherry,HCV inhibitor,FMDV antiviral,Vaccinia Venus
CCCN(CCC)C(=O)Cn1ccc(=N)c2c1CCCC2,-3%,nt,nt,nt,nt,nt
CCOc1cc(C(=O)Nc2ccc3c4c(cccc24)C(=O)N3CC)cc(OCC)c1OCC,18µM*,-3%,nt,?,?,nt
CC(=O)CSc1ncnc2sc3c(c12)CCCC3,?,-13%,-15%,10µM*,-11%,-17%
O=C(Nc1cccc(C(F)(F)F)c1)c1ccco1,3%,-34%,nt,10µM*,12%,nt
Cc1cccc(C)c1OCC(O)CN1CCc2ccccc2C1 (centres undefined),?,-10%,-10%,13µM*,-2%,-3%
O=C(NC1CCCc2ccccc21)c1ccc(Br)cc1 (centres undefined),?,-19%,-11%,-19%,12%,-20%
COc1ccc(CCn2c(-c3ccco3)nc3ccccc3c2=O)cc1OC,?,?,-13%,?,32µM*,-10%
COc1ccc(-c2n[nH]c(C)c2-c2ccc(Cl)cc2)c(O)c1OC,-12%,?,nt,14µM*,32µM*,nt
Cn1c2c(c(=O)n(C)c1=O)[C@](NC(=O)c1cccs1)(C(F)(F)F)C(=O)N2,14%,nt,nt,nt,nt,nt
CCN(CC)CCCNC(=O)c1cc(-c2ccc(OC)c(OC)c2)on1,15%[46.1 µM],-4%[46.1 µM],9%,nt,1%,-3%
O=C(NCc1ccccc1)c1ccc(CN2CCC(Cc3ccccc3)CC2)cc1,nt,nt,nt,10µM*,0%,nt
Cc1cc2cc(CN(Cc3ccc4c(c3)OCO4)Cc3nnnn3C3CCCC3)c(=O)[nH]c2cc1C,-4%,-30%,-13%,-14%,-13%,-6%
Cc1ncc(CSc2nnnn2-c2ccccc2)c(N)n1,21%,-2%,i,8%,nt,-6%
COc1cc(OC)c(OC)cc1CN1CCCC(c2nc(C)ncc2-c2ccc(F)cc2)C1 (centres undefined),nt,nt,-1%,nt,-10%,-14%
Cc1ccc(N2C(=O)CS(=O)(=O)C23C(=O)N(Cc2ccc(Cl)cc2)c2ccccc23)cc1C (centres undefined),nt,-2%[46.1 µM],-5%,nt,-1%,-2%
CC(=O)C1=C(C)N(Cc2ccccc2)C(=O)N[C@H]1CCc1ccccc1,?,12µM*,-30%,?,?,-20%
COc1ccc2cc(CNCc3nonc3C)c(N3CCCC(CO)C3)nc2c1 (centres undefined),nt,nt,-12%,nt,13%,-4%
CCN1CCN(CCCNC(=O)c2cc3c(=O)[nH]c4ccccc4c3s2)CC1,?,?,-14%,?,nt,-14%
COc1ccc2c(c1)OC(C)CN(CCC(=O)NCC1OCCc3ccccc31)C2 (centres undefined),nt,nt,-15%,nt,-5%,-7%
O=C(O)C1CCCN1c1nc(-c2ccc(Cl)c(Cl)c2)cc(C(F)(F)F)n1 (centres undefined),0.5µM*,?,?,?,-26%,?
O=C(CSc1c2c(nc3cc(Cl)ccc13)CCCC2)NCc1ccco1,?,-2%,-15%,11µM*,?,6%
COc1cc(NC(=O)c2cc(OC)c(OC)c(OC)c2)c2ncccc2c1,?,?,-18%,10µM*,-9%,-13%
Cc1ccccc1NC(=O)N1CCCC(c2nc(-c3ccc(F)cc3)no2)C1 (centres undefined),5%,-20%,nt,?,-7%,nt
Cc1cc(S(=O)(=O)c2ccc([N+](=O)[O-])cn2)ccc1Br,10µM*,?,-3%,?,8.9µM*,-21%
CCOC(=O)C1CCCN(C(=O)c2cc(COc3ccc(C)nc3)on2)C1 (centres undefined),-14%,-26%,-20%,8.9µM*,-4%,-21%
SMILES,MARV entry inh,LASV entry inh,Vaccinia mCherry,HCV inhibitor,FMDV antiviral,Vaccinia Venus
Clc1ccccc1-c1nnc2sc(-c3ccncc3)nn12,nt,nt,-9%,-10%,-3%,-9%
Nc1nonc1C(=O)NCCNCc1ccccc1OCc1ccccc1F,?,2%,nt,-29%,?,nt
O=C1N/C(=C/c2cccs2)C(=O)N1Cc1ccccc1F,3%[46.1 µM],0%,-9%,13%,6%,-9%
N#CC(C(=S)Nc1ccccc1)c1nc2ccccc2[nH]1 (centres undefined),nt,nt,nt,-21%,-9%,nt
Cc1ccc(S(=O)(=O)Cc2cc(F)c([N+](=O)[O-])cc2[N+](=O)[O-])cc1,?,-21%[46.1 µM],2.8µM*,?,-41%,?
CCOc1ccc(C(C(=O)NCC2CCCO2)N(C(=O)c2snc(C(N)=O)c2N)c2ccccc2F)cc1 (centres undefined),?,7.1µM*,-3%,?,26%,-12%
Cc1cc(N2CCN(C)CC2)nc2ccc(NC(=S)NCc3cccs3)cc12,?,?,?,10µM*,26%,-16%
O=C1C(=C(I)I)c2ccccc2-c2ccccc21,?,?,?,8.9µM*,18µM*,?
O=C(Nc1ccon1)c1cccn(Cc2ccccc2)c1=O,nt,18%[46.1 µM],-12%,nt,-15%,2%
O=C(COc1cccc(Cl)c1)Nc1nc(-c2ccc(S(=O)(=O)N3CCOCC3)cc2)cs1,?,?,-10%,?,?,-29%
CC(C)COC(=O)N1CCCC1C(=O)O (centres undefined),6%,-4%,?,3.2µM*,nt,0%
CCN(CC)c1ccc(C(=O)n2cnc3ccccc32)cc1,?,?,14µM*,?,-11%,?
CCC(CO)Oc1cc(NCc2ccc(Cl)cc2)c2ncn(C(C)C)c2c1 (centres undefined),nt,nt,-24%,2.2µM*,-27%,-19%
CN(Cc1ccc(Cl)s1)C(=O)CCl,?,11µM*,-16%,?,11µM*,-25%
COc1ccc(Cl)cc1C(=O)NCC(c1ccco1)N(C)C (centres undefined),-1%[46.1 µM],8%,i,-22%,16%,-13%
COc1c(Br)cc(Br)cc1/C=N/NC(=O)c1cccnc1,nt,nt,nt,-17%,-15%,nt
Cc1nnc(NC(=O)c2nc(S(=O)(=O)Cc3ccccc3)ncc2Cl)s1,?,?,8%,10µM*,5.6µM*,-1%
COc1ccc(CCNc2ncnc3sc(C(=O)N(C)C)c(C)c23)cc1OC,nt,nt,-8%,nt,-13%,-2%
CCCn1c(SCc2nc(-c3ccc(OC)c(OC)c3)no2)nnc1-c1ccccc1,5.6µM*,-26%[46.1 µM],-21%,nt,-8%,-14%
O=C(O)/C=C/c1ccc2ccccc2c1,nt,nt,-15%,nt,nt,-6%
O=C(CNC(=S)N(Cc1ccc(F)cc1)C1CCCCC1)NCC1CCCO1 (centres undefined),3%[46.1 µM],-5%,-11%,11%,4%,-6%
OCCN1CCN(CCCN2c3ccccc3Sc3ccc(Cl)cc32)CC1,5µM*,15µM*,?,?,-21%,?
Cc1cc(N2CCCC2)nc2ccc(NC(=S)NCCCOC(C)C)cc12,?,3%,nt,?,-19%,nt
Cc1ccc(S(=O)(=O)N2CCOCC2)cc1C(=O)NCCN1C(=O)S/C(=C\c2ccccc2Cl)C1=O,?,?,?,13µM*,?,?

# High-throughput results: PubChem, National Center for Advancing Translational Sciences (NCATS)
